# Source: PubChem (University of Kansas High Throughput Screening Laboratory)
# Pf apPOL inh – Pf-apPOL DNA polymerase inhibition | Recombinant Pf-apPOL, molecular beacon fluorescence, 1.5 h | inhibition, % at 10 µM | actives 0.25% (n = 210,000) | AID 1794808
# mHTT-CaM PPI inh – inhibitors of human mutant huntingtin-calmodulin interaction; P42858; AlphaScreen His-mHTT/GST-CaM binding, luminescence; inhibition, % at 15 µM; actives 3.6% (n = 190,000);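 note: 0% = both proteins with DMSO and 100% = one protein alone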
# * hit, by the source's call; . = no result shown; ! = a repeat was not active. Rows were chosen to be rich in hits. Some 3.5% of all compounds tested hit in one or more screens of this group. Cut-off read from the data, not from the text of the source: active = inhibition above about 50%; inactive = the rest.
SMILES,Pf apPOL inh,mHTT-CaM PPI inh
c1cc2c3c(cccc3c1)NC1(CCCCCC1)N2,.,53*
O=C(CSc1nn2c(SCC(=O)c3cccs3)nnc2s1)c1cccs1,5,17
O=C(NCCN1CCOCC1)N(c1ccccc1)c1ccccc1,3,-8
CCCOc1ccc(/C=C2/C(=O)ON=C2C)cc1Cl,9,58*
COc1cc(/C=C(\C#N)c2nc3ccccc3[nH]2)cc(Br)c1O,8,1
COc1ccc(C(Nc2ccccn2)c2ccc3ccc(C)nc3c2O)cc1C (stereo not given),-6,81*
O=C(Nc1ccc2nc(-c3ccccn3)c(-c3ccccn3)nc2c1)N1CCOCC1,-2,7
Cc1nc2nc(SCC(=O)NCCc3ccccc3)nn2c(C)c1Cc1ccccc1,-8,31
COc1ccc(N2COc3cc4c(cc3C2)OCO4)cc1,-8,7
Cn1c2c(c(=O)n(C)c1=O)C(c1ccccc1Cl)C1=C(N2)c2ccccc2C1=O (stereo not given),-2,13
COc1cc(C2C3=C(CCCC3=O)Nc3ccc4ncccc4c32)ccc1OCc1ccccc1 (stereo not given),-1,100*
COc1ccc(CNC(=O)c2nc(-c3ccc(C)cc3)n3c2CCCCC3)cc1,-2,54*
CC1CCCCN1C(=O)c1nn2c(c1Cl)NC(c1cccs1)CC2C(F)(F)F (stereo not given),-3,31
CCOc1ccc(C(=O)N2CCC(n3cnc4ccc(C)cc43)CC2)cc1,-3,77*
CC1(C)CC(=O)C2=C(C1)N=C1c3ccccc3C(=O)C1C2c1ccc([N+](=O)[O-])cc1 (stereo not given),-3,35
COc1cc2c(cc1OC)C(COc1cccc(C(F)(F)F)c1)N(C(=O)C1CC1)CC2 (stereo not given),-6,95*
S=C(NCCc1ccccc1)N1CCOCC1,-11,.
OC(COc1ccc(I)cc1)Cn1cnc2ccccc21 (stereo not given),-4,86*
O=C1CSC(=O)N1CCOc1ccc(F)cc1,2,-5
COc1cccc(CNc2ncccn2)c1OC,-2,4
Cc1ccc(Sc2nccnc2N2CCC(C(=O)NCCCN3CCCC3)CC2)cc1,-1,8
CCCNC(=O)ON=Cc1csc([N+](=O)[O-])c1,-24,.
Cc1cc(C)n2nc(SC(C)C(=O)NCc3ccccc3)nc2n1 (stereo not given),8,25
O=C(CCc1ccccc1)N1CCC(Nc2cccnc2)C1 (stereo not given),-5,-4
CC(C)c1ccc2oc(-c3cc(N)ccc3O)nc2c1,-7,62*
SMILES,Pf apPOL inh,mHTT-CaM PPI inh
COc1ccc(-c2c3c(=O)n(C)c(=O)n(C)c3cn2-c2ccccc2OC)cc1,78*,15
N#CCC(=O)c1ccc([N+](=O)[O-])cc1,6,98*
O=C(NCCCN1CCCCC1)C1CCN(S(=O)(=O)N2CCC3(CC2)OCCO3)CC1,-11,-3
CCC1Oc2ccc(Cl)cc2N(C(C)C(=O)NCCC2=CCCCC2)C1=O (stereo not given),-13,-14
Nc1cc(Cl)c(Oc2cccc(Cl)c2Cl)cc1[N+](=O)[O-],-3,97*
Cc1cc2c(cc1C)NC(CC(=O)Nc1ccc(N3CCOCC3)cc1)C(=O)N2 (stereo not given),0,57*!
COc1ccc(C2CC(=O)Nc3n[nH]c(-c4ccccc4)c32)cc1OC (stereo not given),-5,9
CN(C)CCNC(=O)C12CC3CC(C1)CC(c1ccccc1)(C3)C2,-2,14
O=C(Nc1cc(F)ccc1F)N1CCn2cccc2C1Cc1ccccc1 (stereo not given),-2,-2
Cc1ccc(S(=O)(=O)N=C(CN2CCCCC2)N2CCCCC2)cc1,0,-4
CN(C)c1ccc(/C=C/CN2CCN(Cc3ccccc3)CC2)cc1,1,56*
O=C(NCc1ccccc1)c1ccc(SCCN2CCOCC2)nc1,-5,-3
O=C(Nc1ccc2c(c1)OCO2)N1CCC2(CC1)Nc1cc(F)ccc1-n1cccc12,-3,68*
O=C(Nc1nccs1)C(c1ccccc1)n1cccc1 (stereo not given),5,35
COc1ccccc1C=CC=C1Oc2cc(OS(C)(=O)=O)ccc2C1=O,-4,0
COc1ccc(C2=NC3(CCNCC3)NC(c3cc(Br)ccc3O)C2)cc1 (stereo not given),-2,71*
COc1ccccc1Oc1coc2cc(OC(=O)C(C)C)ccc2c1=O,-2,100*
O=C(C[C@H]1C(=O)N(Cc2ccccc2)C[C@@H]1Cc1ccccc1)Nc1ccc(Br)cc1,0,52*
O=C(O)c1cc(Br)cc2c1NC(c1ccc(F)cc1)C1CC=CC21 (stereo not given),8,95*
O=C(Cc1csc(SCc2ccncc2)n1)N1CCN(c2ccccc2)CC1,-12,-8
CCN(CC)C(=O)CC[C@@H]1CC[C@]2(CCCN(C(=O)C(C)(C)C)C2)O1,0,6
O=C(Nc1c2c(nn1-c1cccc(Cl)c1)CS(=O)(=O)C2)C1CCCCC1,-4,-1
O=C(c1ccnc(-c2cccs2)c1)N1CCCCCC1,-8,-4
O=C(c1ccco1)N1CCCC(c2ccnc(Nc3ccccc3)n2)C1 (stereo not given),-4,22
CCc1csc2nc(C)c(NC(=O)c3ccccc3Br)c(=O)n12,0,-3
SMILES,Pf apPOL inh,mHTT-CaM PPI inh
O=C1[C@H]2CCC=C[C@H]2[C@H](c2cccc(Br)c2)N1Cc1ccccc1,1,66*
Oc1c(C=Nc2cccc(F)c2)[nH]c2ccc(Br)c(Cl)c12,-8,9
Cc1[nH][nH]c(=O)c1C(c1ccc(OCc2ccc(Br)cc2)cc1)c1c(C)[nH][nH]c1=O,2,52*
COc1cc([N+](=O)[O-])cc2c1NC(c1cccc(Cl)c1Cl)C1CC=CC21 (stereo not given),7,16
NS(=O)(=O)c1ccc(Nc2nc(-c3ccncc3)cs2)cc1,-1,5
CC1=NN(C(=O)C(C)C)C(O)(c2ccc(Br)cc2)C1 (stereo not given),-1,21
COc1ccc(Nc2nc(-c3ccc(Cl)c(Cl)c3)cs2)cc1,-6,40
C=CCSc1nnc2c(n1)OC(c1cc(OC)ccc1OC)N(C(C)=O)c1ccccc1-2 (stereo not given),-63,15
COc1ccc(OC)c(C2CN(C(=O)C(C)C)CC2C(=O)N2CCCCC2)c1 (stereo not given),-3,6
O=c1c2c(-c3ccccc3)csc2nc2c3ccccc3c(NCc3ccco3)nn12,1,100*
CCN(CC)C(=O)Cn1ccc(=N)c2ccccc21,-2,2
O=C1CCCC(=O)N1CCS(=O)(=O)Nc1ccc(Cl)c(N2CCCS2(=O)=O)c1,-3,-5
COc1ccccc1Nc1nc(-c2c(C)nc3ccccn23)cs1,-3,62*
COc1ccc(NC(=O)COc2ccccc2)c2ccccc12,74*,-24
COc1ccccc1/C=C1/SC(=Nc2ccccc2Cl)NC1=O,-2,20
